Out of some 69,000 compounds screened, about 8,600 (12%) showed an effect of 50% or more. The list comes from a sample in which strong results are over-represented; it also holds similar structures and randomly drawn compounds.

Among the data in ChEMBL document CHEMBL4513216, “Probing the Open Global Health Chemical Diversity Library for Multistage-Active Starting Points for Next-Generation Antimalarials” (ACS Infect Dis, 2020) are INHIBITION values, retold here.

This assay has as its system Plasmodium berghei. Briefly: Screen against P. berghei liver stage (PbLuc), transformed with Luciferase, at 10uM. The assay is classed as functional, HepG2. As to conditions: tested at 10 uM.
Turning to `CCC(=O)NCc1cc(Br)c(OC)c(OC)c1`, the INHIBITION is listed as -4.74%.
Turning to `COc1ccc(OC)c(CNC2CCCc3nc(N(C)C)ncc32)c1` (stereo unspecified), the INHIBITION is 37.6%.
`FC1(F)CCN(Cc2cccnc2)CC12CCN(c1ccccc1)C2` (stereo unspecified): the INHIBITION was determined as 92.8%.
In the case of `Cc1cnc(-c2nc(C3CCN(C(=O)Cc4ccsc4)CC3)no2)cn1` it was 2.71%; in that of `CCN(Cc1nc2c(cnn2C)c(=O)[nH]1)c1cc(C)cc(C)c1`, 64.7%; in that of `CC(C)c1nn(C)c(Cl)c1CNCC(O)c1cccc(F)c1` (stereo unspecified), 42%.
On to `CN(Cc1ccc(-n2cccn2)cc1)CC1CCCN1c1cccnn1` (stereo unspecified), for which the INHIBITION is reported as 9.64%.
On to `NS(=O)(=O)CCN(CCc1cccc(F)c1)C1CCCC1`, for which the INHIBITION came out at 36.3%.
Turning to `Cc1cc(C(=O)NC(C)Cc2ccc(N(C)C)cc2)n(C)n1` (stereo unspecified), the INHIBITION was 44.7%.
With `O=C(NCCN1CCCC1)C1(c2ccc(Cl)cc2)CCOCC1`, the INHIBITION is 33.85%.
The figure for `O=C1CN(C(=O)CCn2c(C(F)(F)F)cc3cccnc32)CCN1` is 25.6%; for `O=S(=O)(NCCCn1cncn1)c1ccc2c(c1)CCO2` it is 44.9%; for `CC[C@@]1(O)CCN(C(=O)c2ccc(-n3cnnc3)cc2)C[C@H]1O` it is 20.6%.
With `CC(C)(C)C(=O)N1CCC(c2cnc(-c3cn[nH]c3)cn2)CC1`, the INHIBITION is 3.62%.
For `O=C(c1cscn1)N1CCC2(CN(Cc3nccs3)C2)C1`, the INHIBITION is listed as 15.9%.
In the case of `O=S(=O)(N1CCCC1)N1CC(c2ccnc(Nc3ccccn3)n2)C1` it was 26.7%; in that of `Cc1cn2nc(N(C)C3CCCN(c4cccnn4)C3)sc2n1` (stereo unspecified), 11.5%.
The figure for `CNc1cc(C2CCCN2S(=O)(=O)c2cccc(F)c2)ccn1` (stereo unspecified) is 2.71%.
For the molecule `OC(CN1CCN(CC2CC2)CC1)c1ccc(Br)cc1` (stereo unspecified), the INHIBITION worked out at -63.6%.
With `CCc1sc(C(=O)NC2CC2)cc1C`, the INHIBITION is recorded as 38%.
In the case of `OCCOc1cc(F)ccc1NCc1nc(-c2cccs2)no1` it was 12.8%; in that of `COC(=O)CCCn1ccnc1-c1ccc(OC)c(F)c1F`, 43.9%.
The figure for `CC[C@@H](C)[C@H](NC(=O)NC1CCS(=O)(=O)C1)C(=O)NCc1ccncc1` (stereo partly specified) is -41.2%; for `COc1ccc(C[C@H]2CN(c3cc(OC)ncn3)CC[C@H]2OC)cc1` it is 74.8%.
For `CC(O)CN1CCN(C(=O)c2ccc(CN(C)C)cc2)CC1` (stereo unspecified), the INHIBITION turned out to be 10%.
Take `N#Cc1ccc(C(=O)NCC2(N3CCOCC3)CCCC2)nc1`: the INHIBITION was 10.8%.
For the molecule `COc1cc(NC(=O)c2ccc(C)c(F)c2)c(C(=O)N(C)C)cc1OC`, the INHIBITION is reported as 14%.
Consider `OCC1CCCCN1c1ccc(-c2nc(-c3ccccc3F)no2)cn1` (stereo unspecified), for which the INHIBITION is reported as 91.8%.
Regarding `Cc1nc(CN2Cc3nccn3CC(CN3CCOCC3)C2)cs1` (stereo unspecified), the INHIBITION is listed as -40.1%.
The figure for `O=C(NCc1cccs1)C1CCCN(c2cc(-n3cncn3)ncn2)C1` (stereo unspecified) is 13.9%.
In the case of `O=C1CCCN1CCN1CCCCC1Cn1cncn1` (stereo unspecified) it was -19.2%; in that of `CN(Cc1ccc2nsnc2c1)C(=O)Cn1ncc(N(C)C)cc1=O`, 5.46%.
For the molecule `CCNc1nnc(SC(C(=O)NCc2cccnc2)C(C)C)s1` (stereo unspecified), the INHIBITION is reported as -7.98%.
As to `CC(C1CCN(Cc2c(Cl)cncc2Cl)CC1)N1CCN(C)CC1` (stereo unspecified), the INHIBITION came out at 51.3%.
As for `COC(=O)COn1c(SC)nc2ccccc2c1=O`, the INHIBITION is 48%.
In the case of `Cc1nc(C2CCCN2C(=O)COc2ccccc2)ncc1C(N)=O` (stereo unspecified) it was 52%; in that of `COCCN(Cc1ccoc1)S(=O)(=O)c1ccc(F)c(C)c1`, 0.348%.
In the case of `CC(C)Nc1nc2c(c(N(C)C)n1)CCN(Cc1nccn1C)CC2` it was 21.7%; in that of `CS(=O)(=O)c1snnc1C1CCN(Cc2cccnc2)CC1`, 48.6%; in that of `CC(=O)N1CCN(c2cc(C3CN(C(C)=O)CCO3)nc(C)n2)CC1` (stereo unspecified), 29.2%.
Consider `COc1ccccc1C(=O)Nc1c(F)c(C(=O)NCCC(C)C)nn1C`, for which the INHIBITION was 57%.
The figure for `COc1ccc(F)c(CN2CCCC(O)(CNCc3ccon3)C2=O)c1` (stereo unspecified) is 52%; for `O=C(Nc1cccc(C2SCCS2)c1)C1CCCN1c1nccs1` (stereo unspecified) it is 50.7%; for `CN(C)CCN1CCC2(CCN(C(=O)c3cccnc3)CC2)C1=O` it is -23.3%.
Regarding `CCNc1nnc(SCc2nnc(C(C)(C)C)o2)s1`, the INHIBITION was -7.93%.
Consider `C1CC(CN2CCc3c(nnn3CC3CC3)C2COCC2CC2)C1` (stereo unspecified), for which the INHIBITION is listed as 43.3%.
With `Cc1nc(Nc2ccccn2)cc(C2CCCN2C2CCOCC2)n1` (stereo unspecified), the INHIBITION is 20.8%.
In the case of `Cc1cc(C)c(CNC(=O)C(C)Oc2cccc(C#N)c2)c(=O)[nH]1` (stereo unspecified), the INHIBITION was 36.4%.
The figure for `COc1ccc(-c2cc(C3(O)CCCC3)on2)cc1` is -111%.
With `Cc1nc(C(=O)N2CCOC(Cc3ccccc3)C2)co1` (stereo unspecified), the INHIBITION is recorded as -48.5%.
In the case of `O=C(C1CCC1)N1CCN(C(=O)c2cnccn2)[C@H]2CS(=O)(=O)C[C@H]21`, the INHIBITION came to 23.5%.
In the case of `O=C(NCc1cc(F)cc(Br)c1)C1(O)CCSCC1` it was -26.2%; in that of `Cc1cccc(OC2CCN(c3ccc(C#N)cn3)CC2)n1`, 51.1%; in that of `COc1ccc2c(c1)C(C(=O)N(C)CCCc1cnn(C)c1)CC(=O)N2` (stereo unspecified), 55.4%.
Regarding `Cc1nc(CSCc2ccc(OCC(F)(F)F)nc2)no1`, the INHIBITION was 40.7%.
Take `CC(NC(=O)c1cccc[n+]1[O-])c1ccc2c(c1)CCC(=O)N2` (stereo unspecified): the INHIBITION stood at 62.6%.
In the case of `Cc1cccc(CN(Cn2nc(C)c3c(C)onc3c2=O)C2CC2)c1` it was -18.9%; in that of `Cc1cc(NC(=O)N2CCN(C)CC2C)n(Cc2ccccc2)n1` (stereo unspecified), 43.4%; in that of `Cc1nnc(CN2CCCC(c3noc(C4CC4)n3)C2)o1` (stereo unspecified), -36.3%.
On to `Cc1c(-c2cc(-c3cnn(C)c3C)n(CC(=O)NC3CC3)n2)cnn1C`, for which the INHIBITION stood at 45.4%.
In the case of `Cc1noc(C)c1CN(C)CCC(=O)N1CCc2sccc2C1` it was 0.932%; in that of `Cn1ncc2ccc(C3CCCN(C(=O)Cc4cccs4)C3)nc21` (stereo unspecified), 58.5%.
With `Cn1cc(C2CC(=O)NC23CCN(Cc2cccc(F)c2)CC3)cn1` (stereo unspecified), the INHIBITION is -1.36%.
For `CC(C)(C)c1cn2c(n1)C(CNCc1ccccn1)CCC2` (stereo unspecified), the INHIBITION stood at 56.5%.
In the case of `CN(Cc1nnc(-c2cccs2)o1)C(C(N)=O)c1cccc(F)c1` (stereo unspecified) it was -15.3%; in that of `CCc1nc(CC)n(CC(=O)NCc2ccccc2C)n1`, 37.6%.
For `CC(=O)N1CCN(CCCSCc2ccccc2)CC1`, the INHIBITION was -23.5%.
In the case of `Cc1noc(-c2cnc(NC3CC3)nc2-c2ccco2)c1C` it was 7.9%; in that of `CNC(=O)c1cc2c(s1)CCN(C(=O)CCC1CCCN(C)C1)C2` (stereo unspecified), 42.6%; in that of `Cc1noc(-c2ccc(N3CCCC(C(=O)N4CCSCC4)C3)nc2)n1` (stereo unspecified), 28.8%.
As for `COc1ccc(C(C)Nc2nc3c(C)nn(C)c3c(=O)n2C)cc1` (stereo unspecified), the INHIBITION is listed as -45.2%.
In the case of `Cc1c(C(=O)NC2CCCOC2)nnn1-c1ccccc1` (stereo unspecified) it was 17.1%; in that of `CCc1cnc(C)nc1N1CCC(Cc2cccc(C(=O)O)c2)C1` (stereo unspecified), 47.2%; in that of `CCC(C)NC(=O)c1nnn(-c2cccc3c2CCN(C)C3)c1C` (stereo unspecified), 51.7%.
The figure for `COc1ccc(NS(=O)(=O)c2cnc(NC(C)=O)s2)cc1` is 50.7%; for `Cc1noc([C@@H]2C[C@H]3OCC[C@H]3N(S(=O)(=O)c3ccccc3)C2)n1` it is -5.08%; for `Cc1cccc(N2CCCC3(C2)CN(c2nncs2)CCO3)c1` (stereo unspecified) it is 38.5%.
The figure for `Cc1noc(C)c1CN1C(=O)[C@@H]2CC[C@H]1CN(C(=O)c1cscn1)C2` is 45%; for `CN1CCN(C2CCN(C(=O)CCC3CCCC3)CC2)CC1` it is 29.8%.
`C[C@H](NC(=O)Cc1csc(-c2cccc(Cl)c2)n1)C(=O)O`: the INHIBITION was 35%.
The figure for `CC(C)[C@@H]1CN(C(=O)C2(c3ccccc3)CCN(C)CC2)C[C@H]1N(C)C` is 39.4%; for `Cc1cc(C)n(CC(=O)N2CCC(Nc3cccnn3)CC2)n1` it is -7.95%; for `Cn1c(-c2ccc(F)cc2)cn2cc(C(=O)N3CCC(N)C3)nc2c1=O` (stereo unspecified) it is 24.4%.
On to `Cc1ccc(F)c(NS(=O)(=O)c2cc(C(=O)O)oc2C)c1`, for which the INHIBITION was found to be 12.7%.
As to `CCNC(=O)NC1CCC(Oc2ccccc2C#N)CC1` (stereo unspecified), the INHIBITION is 40.2%.
In the case of `CCc1nnc2n1CCN(Cc1nc3c(F)cccc3[nH]1)C2` it was 58.1%; in that of `CC(C)(C)c1nc(NS(=O)(=O)c2cccc(F)c2)no1`, 82.2%.
Turning to `O=C(CN1CCCCC1Cn1cncn1)NCCOc1ccccc1` (stereo unspecified), the INHIBITION was found to be 0.411%.
The figure for `CC(C)c1nn(C)c(N(C)C)c1CNC1CCOc2c(F)cccc21` (stereo unspecified) is -12.5%; for `Cc1cnccc1-n1nc(C(C)C)nc1CCc1cnccn1` it is -3.12%.
`Cc1nc(-c2cccnc2)ncc1C(=O)N1CCC(C(C)N(C)C)CC1` (stereo unspecified): the INHIBITION was 70.4%.
The figure for `NC(=O)C1(Cc2ccc(-c3ccccc3)cc2)CCNC1` (stereo unspecified) is 52.7%; for `COC(=O)[C@@H](Nc1nc(C2CCCC2)nc2c1cnn2C)[C@@H](C)O` it is 10.9%.
As to `CN(C)C(=O)Cc1nc(CN2CCn3c(nnc3C3CC3)C2)cs1`, the INHIBITION worked out at 8.81%.
With `CC(C)N1Cc2c(C(=O)N3CCOCC3)nn(C)c2C1`, the INHIBITION was 6.82%.
In the case of `Cc1ccc(C(=O)N(C)Cc2ccc(Br)s2)c(=O)[nH]1` it was 37.4%; in that of `CCc1nc2c(c(C)c(C)n2Cc2cccnc2)c(N)c1C`, 29.1%.
Regarding `Cc1cnc(N2CCc3c(CN(C)Cc4ccco4)cncc3C2)nc1`, the INHIBITION came out at 66.8%.
The figure for `Cc1nc(SC2CCN(c3sccc3C#N)C2=O)oc1C` (stereo unspecified) is 51.5%; for `CCCN1CCCC(O)(c2nc(C)c(COc3ccccc3)s2)CC1` (stereo unspecified) it is 27.6%.
In the case of `NC(=O)CSCC(=O)NC1(c2cccc(Cl)c2)CC1` it was 38.6%; in that of `Cc1cnc(C(=O)N2CCCCC2c2nc(C)cs2)cn1` (stereo unspecified), -16%; in that of `CC(C)c1nnc2n1CCN(CCC(=O)N1CCc3ccccc31)C2`, 13.7%.
In the case of `CC(C)(C(=O)N1CCCC(OCc2cccnc2)C1)n1cccc1` (stereo unspecified) it was 23.1%.
`Cn1cc(-c2cnc(-c3ccnn3C)nc2)cc1C(=O)NC1CC1`: the INHIBITION came out at 24.6%.
In the case of `COc1cc(N2CCCC3(CCN(c4cncnc4)C3=O)C2)ncn1` (stereo unspecified) it was 53%.
